The panel holds about 79,000 compounds, 15% with a hit somewhere; the sample as a whole holds those more often. Rule as the data show it: active = growth inhibition above about 70%; inactive = the rest. Where a SMILES comes first, the peptide text is derived from it. [ ]: non-standard residue; d: D form. The star is where a group is joined. Cbz = O=C(OCc1ccccc1)*; Dha = C=C(N)C(=O)O
Assays:
[1] = NCI Yeast Anticancer Drug Screen. Data for the rad50 strain (AID 155);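 also: 0% = growth of vehicle-only cultures of the same strain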; conditions: S. cerevisiae rad50 strain growth inhibition; at 50.0 µM; hits give high values
Procedure, shortened: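 Inhibition values express reduced yeast growth in compound-treated cultures relative to vehicle-treated controls.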

[2] = NCI Yeast Anticancer Drug Screen. Data for the mec2-1 strain (AID 157); conditions: S. cerevisiae mec2-1 strain, at 50.0 µM, hits give high values
Procedure, shortened: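 Strain: mec2-1 (DNA repair/cell cycle alteration). Compound exposure, then growth measured; inhibition expressed relative to vehicle.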

[3] = NCI Yeast Anticancer Drug Screen. Data for the sgs1 mgt1 strain (AID 161);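 also: 0% = growth of cultures given vehicle only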; conditions: S. cerevisiae sgs1 mgt1 strain, at 50.0 µM, hits give high values
Procedure, shortened: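 Genetically altered yeast, compound exposure, growth inhibition relative to vehicle.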

[4] = NCI Yeast Anticancer Drug Screen. Data for the cln2 rad14 strain (AID 165);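 also: 0% = growth equal to vehicle treated cultures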; conditions: S. cerevisiae cln2 rad14 strain, at 50.0 µM, hits give high values
Procedure, shortened: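 Compounds are applied to the cln2 rad14 yeast strain, and growth is then compared with that of vehicle-treated cultures to give inhibition.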

[5] = NCI Yeast Anticancer Drug Screen. Data for the bub3 strain (AID 167); conditions: S. cerevisiae bub3 mutant strain, at 50.0 µM, hits give high values
Procedure, shortened: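 Steps: expose the mutant yeast strain to compound; grow alongside vehicle-treated cultures; measure growth; express inhibition against the vehicle cultures.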

[6] = NCI Yeast Anticancer Drug Screen. Data for the mlh1 rad18 strain (AID 175); conditions: S. cerevisiae mlh1 rad18 strain growth inhibition; at 50.0 µM; hits give high values
Procedure, shortened: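 Read-out is yeast growth inhibition, calculated against vehicle-only controls. The compound was applied to a strain engineered with DNA damage repair alterations.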

Measured: growth inhibition

COC(=O)c1ccccc1CC1Cc2cc3c(cc2C1)CCC3
inactive: [1] 20.5% | [2] 7.1% | [3] -0.7% | [4] 12.9% | [5] 4.3% | [6] 5.45%

c1ccc(C2=NCCc3cc4c(cc32)OCO4)cc1
inactive: [1] 3.35% | [2] 0.7% | [3] 7.8% | [4] 10.1% | [5] 13.2% | [6] 9.4%

O=C(O)/C=C/c1ccc(OCc2ccccc2)c(OCc2ccccc2)c1
inactive: [1] 0.7% | [2] -11.7% | [3] 7.15% | [4] -10.9% | [5] -8.85% | [6] -6.9%

CC1(C)CC(C)(C)c2c1oc(=O)c1c3c(oc(=O)c21)C(C)(C)CC3(C)C
inactive: [1] 15.7% | [2] -9.1% | [3] 12.8% | [4] 35.5% | [5] 26.2% | [6] -9.85%

CCC1(CC)NC(=S)NC1=S
inactive: [1] 24.5% | [2] 7.4% | [3] 26.4% | [4] 10% | [5] 16.4% | [6] 20%

COCCCNC(=O)CC(=O)NCCCOC
inactive: [1] 13.4% | [2] -2.3% | [3] 24.8% | [4] 6.55% | [5] 5% | [6] 29.4%

c1ccc(Nc2nnc(-c3nsc4ccccc34)o2)cc1
inactive: [1] -34.5% | [2] -40.9% | [3] -42.8% | [4] -1.4% | [5] -31.9% | [6] -35.9%

Nc1nc(Sc2ccc([N+](=O)[O-])c3nonc23)c2[nH]cnc2n1
inactive: [1] 17.1% | [2] 7.25% | [3] -20.4% | [4] 17.2% | [5] 29.1% | [6] 34.6%

Cc1cc(NS(=O)(=O)c2ccc(NC(NC(=O)C(C(F)(F)F)C(F)(F)F)(C(F)(F)F)C(F)(F)F)cc2)no1
inactive: [1] 1.4% | [2] -18.1% | [3] -24.9% | [4] -8.4% | [5] 10.6% | [6] 0.55%

N#CNc1c2ccccc2nc2ccccc12
inactive: [1] -12.1% | [2] 1.05% | [3] -16.6% | [4] 2.85% | [5] 6.5% | [6] -4.75%

CN(/N=C/c1ccc(Cl)c(Cl)c1)C1=NCCCCN1
inactive: [1] 1.45% | [2] -13.8% | [3] 2.15% | [4] -6.95% | [5] -15.8% | [6] -2.8%

OCC=C1CCCCCC1
inactive: [1] 4.9% | [2] 6.8% | [3] 1.5% | [4] -4.25% | [5] 12.3% | [6] 2.95%

c1ccc(Cc2nnc3n2CCC(c2ccccc2)S3)cc1 (stereo unspecified)
inactive: [1] -9.8% | [2] 1.3% | [3] -10.9% | [4] 2.4% | [5] 5.05% | [6] -0.25%

O=C1NCC(C2CC2)(C2CC2)O1
inactive: [1] 8.85% | [2] -16.9% | [3] -5.7% | [4] -34% | [5] 8.7% | [6] -21%

CC1(Br)S(=O)(=O)OCCOS1(=O)=O
inactive: [1] -23% | [2] -15.9% | [3] -12.3% | [4] 6.1% | [5] -24.2% | [6] -42.5%

NC(N)=Nc1ccc(Sc2ccc(N=C(N)N)cc2)cc1
inactive: [1] -15.8% | [2] -35.5% | [3] -16.6% | [4] -19.6% | [5] -4.65% | [6] -26.5%

O=C(Nc1cccc(O)c1)c1ccccc1Cl
inactive: [1] 9.3% | [2] -6% | [3] -15.4% | [4] -86.3% | [5] -11.9% | [6] -30.1%

C=C(NC(=O)CNC(=O)OCc1ccccc1)C(=O)O (Cbz-Gly-[Dha]-OH)
inactive: [1] 3.05% | [2] 11.2% | [3] 7.4% | [4] -9.85% | [5] 15.7% | [6] 14%

COc1ccc(NC=O)c(C)c1
inactive: [1] -10.5% | [2] -38.8% | [3] -5.35% | [4] -10.3% | [5] 28.6% | [6] -29%

CCCCCC(=O)OCC(CC)CC
inactive: [1] -8.05% | [2] -6.55% | [3] -13.3% | [4] -29.6% | [5] -1.05% | [6] 5.35%

BrC1C2=C(c3ccccc31)C(Br)c1ccccc12 (stereo unspecified)
inactive: [1] 14.9% | [2] 4.05% | [3] 15.3% | [4] 28.8% | [5] -12.3% | [6] 1.7%

Source: PubChem BioAssay (NCI)
